Source: PubChem BioAssay (NCI)
About 83,000 compounds went through this panel and 20% of them were active in at least one assay; those are over-represented in the sample as a whole.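 Activity criterion: percent growth below 10, measured after cells in 96-well plates were exposed to a single compound concentration for 48 hours.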 Values without a mark were called inactive. Active and inactive are the calls of the source.

Assays:
Assay in all cases: NCI-60 one-dose screen, 48 h (100 = growth as untreated, 0 = no growth, -100 = all killed)
Conditions in all cases: 10 µM unless noted
SK-MEL-2 melanoma = system: SK-MEL-2 melanoma
EKVX NSCLC = system: EKVX NSCLC
SN12C renal = system: SN12C renal
UO-31 renal = system: UO-31 renal
TK-10 renal = system: TK-10 renal
ACHN renal = system: ACHN renal
CAKI-1 renal = system: CAKI-1 renal
A498 renal = system: A498 renal
CCRF-CEM leukemia = system: CCRF-CEM leukemia
MOLT-4 leukemia = system: MOLT-4 leukemia

| Structure (SMILES) | growth (SK-MEL-2 melanoma) | growth (EKVX NSCLC) | growth (SN12C renal) | growth (UO-31 renal) | growth (TK-10 renal) | growth (ACHN renal) | growth (CAKI-1 renal) | growth (A498 renal) | growth (CCRF-CEM leukemia) | growth (MOLT-4 leukemia) |
| --- | --- | --- | --- | --- | --- | --- | --- | --- | --- | --- |
| O=C(/C=C/c1cn(-c2ccccc2)nc1-c1ccc(Cl)cc1)c1ccc(F)cc1 | 88.6% | 116% | 78.1% | 63.3% | 107% | 77.7% | 76.5% | 96.5% | 40% | 36.1% |
| CCOC(=O)c1c(C(=O)c2cn(C)c3ccc(Br)cc23)c(-c2cn(C)c3ccc(Br)cc23)n(NC(=O)OC(C)(C)C)c1C | 57.8% [100 µM] | 80.5% [100 µM] | 92% [100 µM] | 58.7% [100 µM] | 69.2% [100 µM] | 78.9% [100 µM] | 43.9% [100 µM] | 87.2% [100 µM] | 102% [100 µM] | 99.5% [100 µM] |
| Cc1cc(C(=O)Nc2ncc(Cc3cccc(C(F)(F)F)c3)s2)c2ccccc2n1 | -16% (active) | 43.2% | 47.7% | 29% | 49.5% | 28.1% | 13.3% | 0.174% (active) | 11.8% | 14.9% |
| Oc1c(Br)cc(Br)c2ccc(Cn3cc(-c4ccccc4C(F)(F)F)nn3)nc12 | 101% | 95.5% | 96.9% | 78.7% | 134% | 61.8% | 55% | 106% | 28.7% | 6.89% (active) |
| COc1cc(OCc2cccc(Br)c2C)cc(OC)c1C=O | 88% | 80.8% | 77.5% | 71.8% | 45.4% | 90.7% | 24.2% | -88.7% (active) | 77% | 80.2% |
| CN1CCN(c2cc(Nc3cc(C4CC4)[nH]n3)nc(Nc3ccc(CC(=O)NCc4cccc(F)c4)cc3)n2)CC1 | 48.9% | 50.3% | 23.5% | 36.8% | 34.5% | 45.9% | 5.36% (active) | -28.7% (active) | 36.8% | 16% |
| C=C(C)[C@@H]1CCC[C@]2(COS(=O)(=O)c3ccc(C)cc3)CC[C@]3(C)[C@@H](CC[C@@H]4[C@@]5(C)CCCNC(C)(C)[C@@H]5CC[C@]43C)[C@@H]12 | 83.1% | 9.77% (active) | -94.4% (active) | 61% | 43.2% | 44.6% | -68.3% (active) | 81.3% | 1.15% (active) | -11.1% (active) |
| CCOC(=O)C1=C(C)NC(=O)NC1c1c(Cl)n(CCCl)c2ccccc12 (stereo not given) | 106% | 97.8% | 101% | 68.5% | 34.1% | 99% | 86.6% | 95.3% | -54.5% (active) | 103% |
| COc1ccc(Nc2nc(-c3cc(O)c(C)c(C)c3O)cs2)cc1 | 94.9% | 89.2% | 88.4% | 74.7% | 114% | 82.2% | 51.6% | 101% | 17.8% | 25.7% |
| OCCn1cc(-c2nc(-c3c[nH]c4ncccc34)cs2)c2cc(F)ccc21 | 66.2% | 37.2% | 80.3% | 39.4% | 62.1% | 65.8% | 70.7% | 23% | 56% | 54.5% |
| CCN(CC)CCCCCNc1cc(OC(=O)c2ccc(Cl)cc2)cc2cccnc12 | 103% | 104% | 96.8% | 94.7% | 106% | 106% | 106% | 95.6% | 108% | 72.6% |
| COc1ccc(F)cc1/C=C/C(=O)/C=C(/C=C/c1cc(F)ccc1OC)OB(F)F | 84.1% | 71.3% | 8.78% (active) | -9.88% (active) | 32.9% | 2.25% (active) | 28.7% | 108% | -14.7% (active) | -16.5% (active) |
| CS(=O)(=O)c1ccc(-c2cnn3ccc(-c4cccc(S(=O)(=O)C5CC5)c4)nc23)cc1 | 49.4% | 67.4% | 55.3% | 49.8% | 45.8% | 54.7% | 52.2% | 30% | 21.3% | 15.3% |
| CC(=O)O[C@H]1CC2CCC3C(CC[C@@]4(C)C3C[C@H]([N+]3(C)CCCCC3)[C@@H]4OC(C)=O)[C@@]2(C)C[C@@H]1N1CCCCC1 (stereo not given in full) | 111% | 97.7% | 93% | 83.3% | 108% | 104% | 88.1% | 111% | 103% | 98.9% |
| COC(=O)Nc1nc2ccc(S(=O)c3ccccc3)cc2[nH]1 (stereo not given) | 48.1% | 80% | 82.2% | 65% | 92.9% | 86.1% | 63.2% | 56.6% | 66.9% | 70.5% |
| Cc1ccccc1/C=C/C(=O)c1cccc(OCCCOc2cccc(C(=O)/C=C/c3ccccc3C)c2)c1 | 102% [3 µM] | 95.1% [3 µM] | 91.8% [3 µM] | 82.8% [3 µM] | 108% [3 µM] | 102% [3 µM] | 77.5% [3 µM] | 104% [3 µM] | 96.2% [3 µM] | 90% [3 µM] |
| CC(C)c1ccc(C(=O)Nc2nc3ccc(O)c(CN(C)C)c3s2)cc1 | 102% | 95.8% | 90.7% | 91.2% | 99.6% | 81.6% | 65.4% | 72.3% | 73.5% | 62.7% |
| CC1OC(n2c3ccccc3c3c4c(c5c6ccccc6[nH]c5c32)C(=O)N(CCN2CCCC2)C4=O)CC(O)C1O (stereo not given) | 86.5% | 57% | 42% | 44.5% | 68.9% | 16.6% | 20.1% | 55.5% | 27.2% | 11.3% |
| O=C(Nc1ccc(Oc2cccc(F)c2)c(Cl)c1)c1cccnc1 | 36.5% | 49.6% | 36.4% | 39.7% | 59.9% | 35.2% | 32.5% | 4.16% (active) | 24% | 40.2% |
| CCCNC(=O)Nc1ccc2cc3ccc(NC(=O)NCCC)cc3nc2c1 | 84.7% | 97.8% | 94.5% | 76.1% | 115% | 78.1% | 104% | 71.4% | 47.4% | 84.8% |
| Nc1nc(-c2ccc(Cl)cc2)nc2c1sc(=S)n2-c1ccccc1 | 83.7% | 40.7% | 53.2% | -38.4% (active) | 14.1% | -4.93% (active) | 42.3% | 26.3% | 85.4% | 82.8% |
| CC1(C)CC(=O)C2=C(C1)N(c1ccc(OC(F)(F)F)cc1)C(N)=C(C#N)C2c1ccc(Br)cc1F (stereo not given) | 88.6% | 82% | 58.7% | 70.3% | 119% | 41.1% | 50.3% | 31.4% | 85.6% | 63% |
| Nc1nc2ccc(-c3nc4ccc5[nH]ncc5c4c4c3CCCC4)cc2s1 | 96.5% | 117% | 98.8% | 85.7% | 96.3% | 111% | 99.7% | 109% | 107% | 104% |
